Screening results deposited in PubChem by National Center for Advancing Translational Sciences (NCATS).
ELG1 repair inh: qHTS screen for small molecules that inhibit ELG1-dependent DNA repair in human embryonic kidney (HEK293T) cells expressing luciferase-tagged ELG1; Potency, µM (titrated, usually from 46.1 µM), hits mostly inhibitors; 2.3% of 330,000 active; HEK293T ELG1-luciferase reporter, luminescence, 16 h; DNA damage induced by 5-fluorouridine; also: nearly all actives have a fitted effect of over 55% in size
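Reporter activity after DNA damage by 5-fluorouridine is monitored. Compound-treated cells incubate 16 hr at 37 °C, then ONE-Glo is added for 30 min before luminescence reading.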
DT40 TDP1 no CPT: qHTS for Inhibitors of human tyrosyl-DNA phosphodiesterase 1 (TDP1): qHTS in cells in absence of CPT; DT40 Tdp1-/- hTDP1 cells, no CPT, ATP luminescence, 48 h; 15% of 420,000 active; Potency, µM (titrated, usually from 46.2 µM), most hits filed as inhibitors; also: nearly all actives have a fitted effect of over 55% in size
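Chicken DT40 Tdp1-/- cells stably complemented with human TDP1 were seeded at 400 cells/well with DMSO in place of 20 nM camptothecin. After compound pinning, cells grew at least 48 hr at 37 °C; viability read by CellTiter-Glo luminescence.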
Giardia killer: Small Molecules that selectively kill Giardia lamblia: qHTS; Giardia lamblia trophozoite viability; activity change, % at 7.66 µM, hits read low; 0.15% of 340,000 active; AID 540267, 2011; in the data active = activity change below about -80%; inconclusive = between about -30% and that limit;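 also: parasites exposed to compound for two days anaerobically before the ATP read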
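Viability, read as ATP luminescence: trophozoites at 100 cells/well, compound added, 48 hrs anaerobic at 37 deg C, then 15-30 min room-temperature development before reading.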
TDP1 cell CPT: qHTS for Inhibitors of human tyrosyl-DNA phosphodiesterase 1 (TDP1): qHTS in cells in presence of CPT. chicken DT40 Tdp1-/-;hTDP1 cells + 20 nM CPT, ATP luminescence, 48 h. Potency, µM (series often up to 46.2 µM), usual class: inhibitors. 12% of 420,000 active. AID 686979, 2013; also: nearly all actives have a fitted effect of over 55% in size
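Chicken DT40 Tdp1-/- cells stably complemented with human TDP1 were seeded at 400 cells/well in medium containing 20 nM camptothecin, exposed to pin-transferred compounds, and grown at 37 °C for at least 48 hr. Viability was read as ATP luminescence.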
TDP1 inh: qHTS Assay for Inhibitors of Tyrosyl-DNA Phosphodiesterase (TDP1). Tyrosyl-DNA phosphodiesterase 1 (Homo sapiens), Q9NUW8. recombinant TDP1, AlphaScreen DNA substrate cleavage. Potency, µM (doses to about 130 µM), hits mostly inhibitors. 0.28% of 350,000 active; also: nearly all actives have a fitted effect of over 40% in size
Target sequence (Q9NUW8 whole entry, looked up): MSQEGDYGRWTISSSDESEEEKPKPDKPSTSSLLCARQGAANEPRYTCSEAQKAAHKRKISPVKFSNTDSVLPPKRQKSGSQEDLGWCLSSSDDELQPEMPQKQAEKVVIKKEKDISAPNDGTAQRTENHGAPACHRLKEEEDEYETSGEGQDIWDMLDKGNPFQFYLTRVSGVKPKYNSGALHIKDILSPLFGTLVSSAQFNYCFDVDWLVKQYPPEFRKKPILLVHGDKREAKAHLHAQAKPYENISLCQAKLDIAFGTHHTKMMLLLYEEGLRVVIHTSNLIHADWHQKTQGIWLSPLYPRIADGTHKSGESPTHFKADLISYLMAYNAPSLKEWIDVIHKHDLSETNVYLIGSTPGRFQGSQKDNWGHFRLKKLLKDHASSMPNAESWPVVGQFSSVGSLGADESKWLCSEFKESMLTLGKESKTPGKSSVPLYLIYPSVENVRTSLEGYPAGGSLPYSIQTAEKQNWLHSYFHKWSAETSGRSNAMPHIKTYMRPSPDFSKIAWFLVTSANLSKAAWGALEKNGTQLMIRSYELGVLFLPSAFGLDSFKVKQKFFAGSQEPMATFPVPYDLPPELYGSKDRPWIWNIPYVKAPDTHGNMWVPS
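Enzyme-compound mixtures sat 15 min at room temperature, followed by a 5 min reaction with 15 nM final substrate and 10 min with AlphaScreen beads. Recombinant human Tdp1 was used at 1 nM final.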
IL-1B inflam inh: qHTS for Inhibitors of Inflammasome Signaling: IL-1-beta AlphaLISA Primary Screen. 4.7% of 360,000 active. activity change, % at 57.5 µM. THP-1 LPS/ATP IL-1B secretion, AlphaLISA, 16 h; stronger effect = lower value; in the data active = activity change below about -50%; inconclusive = mostly about -30% to -49%
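Secreted IL-1B measured by AlphaLISA bead assay after 16 h compound exposure of THP-1 cells; compounds (final up to 57.5 uM) added 1 h before LPS (250 ng/mL) and ATP (1.25 mM) stimulation; lower signal means less secretion.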
Hits are given with their value; - = inactive; ? = inconclusive; . = no result given. A selection: hits, their analogues and other compounds. The true share with any hit is near 19%. Unless noted, calls follow the shape of the dose curve; as a rule, active = well fitted curve in the direction sought with a large enough effect; inconclusive = small, poorly fitted or top-dose-only effect, or another doubt; inactive = no such curve, though single readings can be large; an effect the other way counts as inactive or inconclusive.

SMILES	ELG1 repair inh	DT40 TDP1 no CPT	Giardia killer	TDP1 cell CPT	TDP1 inh	IL-1B inflam inh
CCCNc1c(NS(=O)(=O)c2ccc3c(c2)CCCC3)c(=O)oc2ccccc12	?	?	-	-	-	-
O=C(CCCn1ncn2c(cc3occc32)c1=O)N1CCc2ccccc2C1	-	-	-	-	-	-
COc1ccc2oc(C(=O)N3CCN(S(=O)(=O)c4c(C)c(C)cc(C)c4C)CC3)c(C)c2c1	.	?	-	?	.	-
CCCNc1c(NS(=O)(=O)c2c(F)c(F)c(F)c(F)c2F)c(=O)oc2ccccc12	-	-	-	-	-	-
COc1ccc(NC(=O)COC(=O)c2ccc(S(=O)(=O)N3CCCCC3)cc2)c(OC)c1	.	-	.	-	.	-
COc1ccc(C(=O)NC=C2C(=O)OC(C)(C)OC2=O)cc1	-	-	-	-	-	-
O=[N+]([O-])c1cc(S(=O)(=O)NCCCN2CCOCC2)ccc1Cl	?	-	-	-	-	-64
O=C(NNC(=O)c1cccc(S(=O)(=O)Nc2ccccc2F)c1)c1ccncc1	.	-	.	-	.	-
COC(=O)[C@@H](NC(=O)NC1CCCCC1C)C(C)C (stereo not given in full)	?	-	-	-	-	-
CCCSc1nnc(-c2c[nH]c3ccccc23)n1CC	-	?	-	15µM	-	-
NC(=O)CCCn1c(C(=O)c2cc(Cl)c(N)c(Cl)c2)c2ccc(C(F)(F)F)cc2[n+]1[O-]	-	18.4µM	-	?	-	-
Cc1cc2nc(N3CCN(C(=O)c4ccco4)CC3)sc2cc1C	?	21µM	-	?	-	-
O=S(=O)(c1ccc(SCc2ccccc2)nc1)N1CCCC1	?	-	-	?	-	-
CC(=O)c1sc(N/N=C\c2ccccc2O)nc1C	?	0.92µM	-	1µM	-	-74
S=C(NCc1ccccc1)Nc1ccncc1	-	?	-	10µM	-	-
CCCc1c(-c2ccccc2Br)ncn1Cc1ccccc1OC	.	2.3µM	.	2.3µM	.	-
COC(=O)c1ccc(-n2nnnc2SCC(=O)Nc2ccccc2F)cc1	-	-	-	-	-	-
CCn1c(SCC(=O)c2ccccc2)nc2sc3c(c2c1=O)CCN(C)C3	?	20.6µM	-	23.1µM	-	-
Cn1nnc(NC(=S)NC(=O)c2cc(Cl)ccc2Cl)n1	-	-	-	-	-	-
C/C(=N\NC(=O)c1ccc(O)cc1)c1cccc(NC(=O)c2ccccc2C)c1	-	23µM	-	?	-	-
COc1ccc(CCNc2cc(-c3ccccc3)nc3ncnn23)cc1	?	?	-	23.1µM	-	-
COC(=O)c1ccc(N2C(c3cc(OC)cc(OC)c3)=Cc3ccc(-c4ccc(C(N)=O)cc4)cc3C2CC(=O)C2CC2)cc1 (stereo not given)	.	18µM	.	?	.	-
Cc1ccc(S(=O)(=O)NCCC(=O)OCC(=O)NCCc2ccccc2)cc1C	-	-	-	-	-	-
Cc1cccc(N2CCN(C(=O)c3ccc(CS(=O)c4cccc(Cl)c4)o3)CC2)c1C (stereo not given)	.	0.92µM	.	0.82µM	-	.
